Percent Effect data for ten compounds are collected here from ChEMBL document CHEMBL3988442, “University of Dundee, Small-Polar-MMV Screening Library” (2021).

Common to all, as to set-up: scale not given: direction of the effect not stated beside the values
Experiment [1] addresses Protein translocase subunit SecA (Escherichia coli (strain K12)) (UniProt P10408). Kind of experiment: Assay to Identify E. coli SecA ATPase Inhibitors. The class given is functional. Particulars: 30 µM.
The target in experiment [2] is T1, Ubiquitin-activating enzyme e1, putative (Leishmania donovani (strain BPK282A1)) (UniProt E9BSI1).
T1 sequence (whole entry): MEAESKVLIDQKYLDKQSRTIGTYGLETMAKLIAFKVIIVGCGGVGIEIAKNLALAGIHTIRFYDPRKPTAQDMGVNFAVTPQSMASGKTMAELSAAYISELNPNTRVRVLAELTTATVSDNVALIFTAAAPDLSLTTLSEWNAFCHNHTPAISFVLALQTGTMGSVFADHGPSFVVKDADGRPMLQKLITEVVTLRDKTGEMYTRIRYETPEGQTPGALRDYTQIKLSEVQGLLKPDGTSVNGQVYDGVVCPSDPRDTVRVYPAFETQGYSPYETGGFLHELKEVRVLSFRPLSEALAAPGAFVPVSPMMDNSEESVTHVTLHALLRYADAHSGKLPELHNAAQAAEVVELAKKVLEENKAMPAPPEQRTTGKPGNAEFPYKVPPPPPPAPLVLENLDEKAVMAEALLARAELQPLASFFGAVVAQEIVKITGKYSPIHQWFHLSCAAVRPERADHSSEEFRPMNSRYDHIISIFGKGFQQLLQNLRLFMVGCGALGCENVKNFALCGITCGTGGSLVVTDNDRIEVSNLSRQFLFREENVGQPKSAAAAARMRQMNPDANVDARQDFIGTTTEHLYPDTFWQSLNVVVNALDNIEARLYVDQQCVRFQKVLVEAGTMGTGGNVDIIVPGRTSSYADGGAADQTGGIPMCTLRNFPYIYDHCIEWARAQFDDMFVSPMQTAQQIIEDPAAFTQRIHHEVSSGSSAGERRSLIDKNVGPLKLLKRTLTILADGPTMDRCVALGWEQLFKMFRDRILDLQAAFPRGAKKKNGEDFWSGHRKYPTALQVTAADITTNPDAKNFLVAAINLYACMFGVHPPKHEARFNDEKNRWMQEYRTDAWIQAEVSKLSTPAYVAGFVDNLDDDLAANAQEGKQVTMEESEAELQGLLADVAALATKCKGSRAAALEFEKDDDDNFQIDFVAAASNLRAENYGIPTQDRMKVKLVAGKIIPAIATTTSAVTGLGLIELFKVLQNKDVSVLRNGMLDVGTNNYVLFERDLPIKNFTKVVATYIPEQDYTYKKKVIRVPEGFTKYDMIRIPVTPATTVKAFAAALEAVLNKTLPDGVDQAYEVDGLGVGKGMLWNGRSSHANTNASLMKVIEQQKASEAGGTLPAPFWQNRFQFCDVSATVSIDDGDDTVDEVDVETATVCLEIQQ
The experiment in a line: Leishmania donovani Ubiquitin Activating Enzyme (LdE1). It counts as functional. Conditions: 30 µM.

For experiment [3], the target named is AMP-activated protein kinase, AMPK (Homo sapiens) (UniProt P54646+O43741+P54619+Q9UGJ0+Q9Y478+Q13131+Q9UGI9). The experiment in a line: AMP-dependent Kinase enzyme assay. An in vitro enzyme assay that detects ADP turnover that is directly proportional to AMPK activity. This uses naive AMPK that is activated during the assay with MK-8722. It counts as functional. Conditions: 30 µM.

Experiment [4] addresses Sialic acid-binding Ig-like lectin 9 (Homo sapiens) (UniProt Q9Y336). The experiment in a line: Hs-Siglec9 ALPHAscreen SOP 20170721. Conditions: 10 µM. For orientation: In Alpha technology, singlet oxygen from a donor bead excites a nearby acceptor bead.
The subject of experiment [5] is Trypanosoma cruzi. The experiment in a line: Trypanosoma cruzi phosphomannomutase and mannose-1-phosphate guanylyltransferase assay. The class given is functional. Conditions: 10 µM.
In experiment [6] the target is T2, Arginase-2, mitochondrial (Homo sapiens) (UniProt P78540).
T2 sequence (whole entry): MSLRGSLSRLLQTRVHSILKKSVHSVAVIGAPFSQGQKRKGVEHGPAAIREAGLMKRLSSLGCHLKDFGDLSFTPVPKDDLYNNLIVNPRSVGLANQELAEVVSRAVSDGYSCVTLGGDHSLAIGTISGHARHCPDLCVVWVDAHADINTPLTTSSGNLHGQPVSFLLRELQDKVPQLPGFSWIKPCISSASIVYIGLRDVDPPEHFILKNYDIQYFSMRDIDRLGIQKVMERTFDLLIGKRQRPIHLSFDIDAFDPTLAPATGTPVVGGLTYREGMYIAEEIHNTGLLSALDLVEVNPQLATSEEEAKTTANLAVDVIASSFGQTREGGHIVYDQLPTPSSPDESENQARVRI
Kind of experiment: in vitro enzyme assay to detect the production of urea directly proportional to the activity of Arginase II. Also: in the data most compounds retested in dose-response had high values. It counts as functional. Conditions: 33.3 µM.

Experiment [7] deals with T3, Proteasome subunit beta (Trypanosoma cruzi) (UniProt O96673).
T3 sequence (whole entry): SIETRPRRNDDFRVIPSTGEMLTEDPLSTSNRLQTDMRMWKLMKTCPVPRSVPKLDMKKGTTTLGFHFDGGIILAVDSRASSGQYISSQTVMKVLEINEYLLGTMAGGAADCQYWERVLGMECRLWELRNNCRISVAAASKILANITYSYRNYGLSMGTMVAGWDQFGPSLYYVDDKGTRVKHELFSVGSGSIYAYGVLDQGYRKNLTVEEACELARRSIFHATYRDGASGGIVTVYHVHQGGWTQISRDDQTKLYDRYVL
Kind of experiment: Trypanosoma cruzi proteasome chymotrypsin-like activity (TcProtChymo) assay. Also: in the data most compounds retested in dose-response had high values. The class given is functional. Particulars: 9.37 µM.

The species named for experiment [8] is Homo sapiens. Kind of experiment: To identify inhibition of the IFN signalling (Jak-Stat) pathway via expression of an eGFP reporter gene under the control of an IFN-stimulated response element (ISRE) containing MxA promoter. It counts as functional. Particulars: 30 µM. Background: In a reporter assay the amount or activity of a reporter protein is the signal.

For experiment [9], the target named is T4, Tyrosyl-tRNA synthetase, putative (Trypanosoma cruzi (strain CL Brener)) (UniProt Q4DSP6).
T4 sequence (whole entry): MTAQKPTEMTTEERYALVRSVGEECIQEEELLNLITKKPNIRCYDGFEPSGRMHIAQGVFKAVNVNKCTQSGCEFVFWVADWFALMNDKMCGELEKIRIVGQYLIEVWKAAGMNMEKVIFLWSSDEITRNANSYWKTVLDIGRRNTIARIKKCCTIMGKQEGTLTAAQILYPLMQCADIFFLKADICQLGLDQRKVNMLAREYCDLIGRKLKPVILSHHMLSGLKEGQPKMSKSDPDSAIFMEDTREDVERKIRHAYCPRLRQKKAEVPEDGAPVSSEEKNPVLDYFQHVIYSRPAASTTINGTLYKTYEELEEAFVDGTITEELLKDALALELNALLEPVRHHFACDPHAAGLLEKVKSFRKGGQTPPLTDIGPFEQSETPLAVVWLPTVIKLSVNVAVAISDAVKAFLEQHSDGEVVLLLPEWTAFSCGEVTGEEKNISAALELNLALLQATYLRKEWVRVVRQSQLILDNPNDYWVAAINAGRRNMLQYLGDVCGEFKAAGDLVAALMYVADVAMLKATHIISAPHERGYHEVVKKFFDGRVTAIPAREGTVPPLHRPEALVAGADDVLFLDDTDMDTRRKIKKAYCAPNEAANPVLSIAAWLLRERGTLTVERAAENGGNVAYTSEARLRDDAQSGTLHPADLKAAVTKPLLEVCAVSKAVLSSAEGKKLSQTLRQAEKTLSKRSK
Kind of experiment: Trypanosoma cruzi tyrosyl tRNA synthetase (TcYRS) _High Tyrosine SOP. Also: in the data most compounds retested in dose-response had high values. It counts as functional. Conditions: 30 µM.

Experiment [10] deals with T4, Tyrosyl-tRNA synthetase, putative (Trypanosoma cruzi (strain CL Brener)). Kind of experiment: Trypanosoma cruzi tyrosyl tRNA synthetase (TcYRS) SOP. The class given is functional. Particulars: 30 µM.
For experiment [11], the target named is Chromo domain-containing protein 1 (Saccharomyces cerevisiae (strain ATCC 204508 / S288c) (Baker's yeast)) (UniProt P32657). Kind of experiment: ScCHD-1 Enzyme Inhibition Assay. Also: in the data most compounds retested in dose-response had high values. It counts as functional. Particulars: 30 µM.
Sequence of Chromo domain-containing protein 1 (Saccharomyces cerevisiae (strain ATCC 204508 / S288c) (Baker's yeast)) (P32657 whole entry, the tested form may be a part): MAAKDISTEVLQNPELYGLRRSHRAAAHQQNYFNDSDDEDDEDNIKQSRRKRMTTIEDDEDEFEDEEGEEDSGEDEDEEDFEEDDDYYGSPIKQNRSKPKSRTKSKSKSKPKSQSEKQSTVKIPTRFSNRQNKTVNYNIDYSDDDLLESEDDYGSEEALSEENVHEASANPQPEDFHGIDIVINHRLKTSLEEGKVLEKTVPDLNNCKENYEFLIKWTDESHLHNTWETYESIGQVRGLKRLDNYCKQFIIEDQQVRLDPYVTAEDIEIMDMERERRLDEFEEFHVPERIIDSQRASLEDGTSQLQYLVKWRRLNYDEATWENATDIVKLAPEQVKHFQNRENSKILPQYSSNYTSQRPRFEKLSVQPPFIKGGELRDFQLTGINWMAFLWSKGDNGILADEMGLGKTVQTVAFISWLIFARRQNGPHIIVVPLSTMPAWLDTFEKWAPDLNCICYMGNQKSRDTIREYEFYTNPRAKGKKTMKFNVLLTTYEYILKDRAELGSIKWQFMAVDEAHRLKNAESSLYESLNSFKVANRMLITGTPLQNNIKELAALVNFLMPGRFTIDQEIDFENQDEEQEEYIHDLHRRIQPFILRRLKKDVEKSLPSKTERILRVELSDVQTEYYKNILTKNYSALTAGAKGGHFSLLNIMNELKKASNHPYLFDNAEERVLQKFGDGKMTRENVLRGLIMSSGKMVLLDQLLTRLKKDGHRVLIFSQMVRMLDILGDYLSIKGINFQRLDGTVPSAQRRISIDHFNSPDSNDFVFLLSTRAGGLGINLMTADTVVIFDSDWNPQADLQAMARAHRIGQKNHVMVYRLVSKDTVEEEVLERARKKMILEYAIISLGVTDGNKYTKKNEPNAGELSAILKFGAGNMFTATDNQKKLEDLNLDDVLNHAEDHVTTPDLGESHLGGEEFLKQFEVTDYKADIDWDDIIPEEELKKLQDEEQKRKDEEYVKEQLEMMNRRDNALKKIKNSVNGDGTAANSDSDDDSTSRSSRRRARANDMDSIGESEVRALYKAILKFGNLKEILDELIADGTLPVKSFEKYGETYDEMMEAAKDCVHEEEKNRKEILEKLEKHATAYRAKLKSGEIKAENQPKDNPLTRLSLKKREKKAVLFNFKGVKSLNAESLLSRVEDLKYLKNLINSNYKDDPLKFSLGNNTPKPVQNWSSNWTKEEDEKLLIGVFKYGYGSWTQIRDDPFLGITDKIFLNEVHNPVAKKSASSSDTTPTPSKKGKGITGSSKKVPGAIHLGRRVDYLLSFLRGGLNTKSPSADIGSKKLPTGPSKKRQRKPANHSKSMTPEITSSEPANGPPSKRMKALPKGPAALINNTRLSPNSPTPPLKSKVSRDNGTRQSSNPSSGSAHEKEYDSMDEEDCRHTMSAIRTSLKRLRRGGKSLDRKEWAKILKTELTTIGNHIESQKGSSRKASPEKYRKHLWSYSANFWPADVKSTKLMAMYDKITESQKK

Each structure is given as a SMILES string. For some assays here: Entries with a potency or affinity are not part of this list.

Sequence of Sialic acid-binding Ig-like lectin 9 (Homo sapiens) (Q9Y336 whole entry): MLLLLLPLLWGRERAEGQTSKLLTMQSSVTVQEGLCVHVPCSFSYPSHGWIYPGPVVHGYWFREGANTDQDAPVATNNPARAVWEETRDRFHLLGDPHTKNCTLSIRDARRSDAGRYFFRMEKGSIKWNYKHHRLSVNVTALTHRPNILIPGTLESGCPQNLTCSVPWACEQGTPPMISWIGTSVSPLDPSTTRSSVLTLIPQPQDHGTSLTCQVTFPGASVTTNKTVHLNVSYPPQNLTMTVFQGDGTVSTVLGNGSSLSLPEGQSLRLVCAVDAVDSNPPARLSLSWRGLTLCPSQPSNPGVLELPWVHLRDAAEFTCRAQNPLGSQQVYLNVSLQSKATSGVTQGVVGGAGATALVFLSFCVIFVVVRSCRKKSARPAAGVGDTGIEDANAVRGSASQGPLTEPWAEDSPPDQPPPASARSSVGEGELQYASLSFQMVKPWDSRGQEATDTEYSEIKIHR
Sequence of Protein translocase subunit SecA (Escherichia coli (strain K12)) (P10408 whole entry): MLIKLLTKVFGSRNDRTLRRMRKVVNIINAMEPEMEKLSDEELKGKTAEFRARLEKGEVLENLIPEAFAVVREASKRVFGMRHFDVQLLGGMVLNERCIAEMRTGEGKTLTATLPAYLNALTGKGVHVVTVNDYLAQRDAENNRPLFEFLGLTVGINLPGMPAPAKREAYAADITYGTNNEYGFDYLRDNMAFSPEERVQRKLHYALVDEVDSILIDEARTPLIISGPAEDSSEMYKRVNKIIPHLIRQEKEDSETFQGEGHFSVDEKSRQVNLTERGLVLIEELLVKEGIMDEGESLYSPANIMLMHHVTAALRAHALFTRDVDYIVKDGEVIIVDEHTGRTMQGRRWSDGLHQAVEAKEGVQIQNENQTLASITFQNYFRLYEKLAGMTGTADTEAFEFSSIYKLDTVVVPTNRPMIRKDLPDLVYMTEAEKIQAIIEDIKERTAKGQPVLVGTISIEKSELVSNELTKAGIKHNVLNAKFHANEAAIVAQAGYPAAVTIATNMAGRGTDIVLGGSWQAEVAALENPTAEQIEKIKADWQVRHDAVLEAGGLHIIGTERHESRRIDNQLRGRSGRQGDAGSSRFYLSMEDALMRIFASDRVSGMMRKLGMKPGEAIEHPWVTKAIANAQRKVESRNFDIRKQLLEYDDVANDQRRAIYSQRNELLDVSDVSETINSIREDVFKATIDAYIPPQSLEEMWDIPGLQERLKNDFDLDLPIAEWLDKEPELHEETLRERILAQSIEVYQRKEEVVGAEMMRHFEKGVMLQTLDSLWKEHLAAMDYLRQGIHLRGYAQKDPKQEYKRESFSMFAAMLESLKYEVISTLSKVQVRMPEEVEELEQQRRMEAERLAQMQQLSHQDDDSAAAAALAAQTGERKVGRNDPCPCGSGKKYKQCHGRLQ

For `c1nc(COCC2CC2)c2n1CCCN(CC1CC1)C2`, the Percent Effect in experiment [1] is -8.2%; in experiment [2] it was -2.67%; in [3], 1.44%; in [4], 3.77%; in experiment [5], -2.12%; in experiment [6], -22.4%. Also, the Percent Effect in [7] is -0.513%; in experiment [8] it was -0.93%; in [9], -1.04%; in experiment [10], 0%; in experiment [11], 0.35%.

As for `Cc1ccc(C2COCCN2C(=O)c2ccc(N(C)C)cc2)o1` (stereo not given), the Percent Effect is -1.88% in [1]; 10.7% in experiment [2]; -8.36% in experiment [3]; 13.4% in experiment [4]; 3.02% in [5]; 13.5% in experiment [6]. Moreover, the Percent Effect in experiment [7] was 15.9%; in experiment [8], 19.2%; in experiment [9], 2.73%; in experiment [10] it was 18.5%; in experiment [11], -4.41%.

In the case of `CN(Cc1ncc[nH]1)S(=O)(=O)c1cccc(C(=O)N2CCOCC2)c1`, the Percent Effect in experiment [1] was -6.58%; in experiment [2], 5.48%; in experiment [3], 4.01%; in experiment [4] it was 0.744%; in experiment [5], -1.76%; in experiment [6], 1.82%. In addition, the Percent Effect in experiment [7] was 7.1%; in experiment [8], 0.0404%; in experiment [9], 2.15%; in [10], 7.5%; in [11], -7.89%.

With `CN(C)Cc1cnc2n1CCN(Cc1ccsc1)CC2`, the Percent Effect in experiment [1] was -2.78%; in experiment [2], 13.7%; in experiment [3], -4.83%; in [4], 6.79%; in experiment [5], 2.98%; in experiment [6], 1.2%. Besides, the Percent Effect was 13.4% in experiment [7]; 6.89% in experiment [8]; 8.33% in experiment [9]; 11.1% in experiment [10]; -0.604% in experiment [11].

In the case of `COc1ccc(C(C(=O)O)N2CCCN(C3CCCC3)CC2)cc1OC` (stereo not given), the Percent Effect in experiment [1] is -8.69%; in experiment [2], 0%; in experiment [3], -2.66%; in experiment [4], -4.35%; in experiment [5] it was -3.81%; in experiment [6] it was -2.23%. In addition, the Percent Effect is -0.429% in experiment [7]; 16% in experiment [8]; -9.68% in experiment [9]; -1.24% in experiment [10]; -4.58% in [11].

In the case of `CC(C)c1nc(C(=O)N2CCCC(n3cncn3)C2)c[nH]1` (stereo not given), the Percent Effect in experiment [1] was -4.19%; in experiment [2] it was 11.4%; in [3] it was 3.03%; in experiment [4] it was 3.06%; in [5], -0.308%; in experiment [6] it was 0.215%. Moreover, the Percent Effect in [7] was 12.9%; in [8] it was 20.5%; in experiment [9], 4.17%; in experiment [10], 15.2%; in [11], -17%.

Take `CCOC(=O)N1CCN(C(=O)CCn2ccc3c(OC)cccc32)CC1`: the Percent Effect in experiment [1] was -0.914%; in [2], 0%; in [3], -4.91%; in [4], 2.66%; in experiment [5] it was -6.91%; in experiment [6], -10.7%. In addition, the Percent Effect was 15.8% in experiment [7]; 35% in [8]; 2.13% in experiment [9]; -2.6% in [10]; -1.25% in experiment [11].

Consider `COCCNC(=O)[C@H]1CN(Cc2nccs2)C[C@H]2OCC[C@@H]12`, for which the Percent Effect in experiment [1] was -3.36%; in experiment [2], 16.4%; in [3] it was -2.81%; in experiment [4], 11.4%; in experiment [5] it was 3.17%; in [6] it was 2.4%. Besides, the Percent Effect in experiment [7] was 6.25%; in experiment [8], 15.8%; in [9], 5.21%; in [10], 1.24%; in [11], -0.333%.

Take `O=C([C@H]1CCCO1)N1CC[C@H](O)[C@@H]1Cc1ccncc1`: the Percent Effect in [1] is -0.613%; in [2], 5.2%; in experiment [3], 0.39%; in experiment [4], 3.47%; in experiment [5], -2.07%; in experiment [6], 8.39%. Also, the Percent Effect in [7] was -1.57%; in experiment [8], -7.18%; in [9], 4.23%; in experiment [10], 1.28%; in experiment [11] it was -0.313%.

In the case of `CCc1n[nH]c(C2CN(C(=O)CCc3cccs3)CCO2)n1` (stereo not given), the Percent Effect in experiment [1] is -5.44%; in experiment [2], 11.4%; in experiment [3], -4.01%; in [4], -7.1%; in experiment [5], 1.74%; in experiment [6], 0.645%. For the same compound, the Percent Effect is 8.23% in experiment [7]; 1.68% in experiment [8]; 4.17% in experiment [9]; 12.7% in experiment [10]; -38.8% in experiment [11].
